Assay results reported in PubChem BioAssay (NCI).
Compounds without any hit were thinned out: in the full panel of roughly 83,000, 20% have a hit.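 Testing used 96-well plates and a 48-hour single-concentration exposure. Example: -40 means 40% of the starting cells died.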 Values without a mark were called inactive. Active and inactive are the calls of the source. How the source made its calls: active means growth percent below 10; inactive means the rest.

System: HL-60(TB) leukemia
Assay: NCI-60 one-dose screen, 48 h (100 = growth as untreated, 0 = no growth, -100 = all killed)
Conditions: 10 µM unless noted

SMILES	growth
O=C1/C(=C\c2ccc3nccnc3c2)SC(=S)N1CCc1ccc(O)cc1	75.6%
Ic1ccc2[nH]cc(SSc3c[nH]c4ccc(I)cc34)c2c1	-21.7% (active)
Nc1ncnc2c1N=C(c1ccc3c(c1)OCO3)CC(c1cccc(Nc3ccnc4cc(Cl)ccc34)c1)N2 (stereo not drawn)	37.9%
Oc1ccc(Cl)cc1Cc1cc(Cl)ccc1O	33.8%
Cc1c2c(cc[n+]1Cc1ccc(F)cc1)c1ccc(OCc3cccc(F)c3)cc1n2Cc1cccc(F)c1	-49.3% (active)
COc1c(B(O)O)cccc1-c1nc2c(F)cc3n[nH]c(C)c3c2c2c1CCCC2	6.65% (active)
O=C(Nc1ccc(Cl)c(Cl)c1)Nc1ccccc1O	61.6%
CCCCCCCSc1ncnc2[nH]ncc12	87.4%
CN1C(=O)N(C)C2Nn3c(s/c(=C\c4ccc(Cl)cc4Cl)c3=O)=NC21 (stereo not drawn)	41.5%
O=P(O)(O)OC1C(OP(=O)(O)O)C(OP(=O)(O)O)C(OP(=O)(O)O)C(OP(=O)(O)O)C1OP(=O)(O)O.[Cu+2] (stereo not drawn)	92.6%
CCC(CC)COC(=O)c1ccc(O)c(O)c1	8.36% (active)
COC12C=C/C(=C(/C(=O)OCc3ccncc3)C(=O)CCCCCCCCC3(OC)C=C/C(=C(/C(=O)OCc4ccncc4)C(=O)CCCCCCCC1)O3)O2	-22.9% (active)
COc1ccccc1-n1cnc(N)c1C(=O)c1cc(OC)c(OC)c(OC)c1	10.9%
